Results published in PubChem BioAssay (EPA / NIEHS).
Records with an inconclusive call do not appear. More than one record can exist for a structure, and the calls need not agree. Calls of active or inactive are those of the source. How the source made its calls: active means hit-call score of the fitted dose curve at least 0.9, where 1 is the maximum; inconclusive means response in the unintended direction; inactive means score below 0.9.

Key:
[1] = molecular target: Cellular tumor antigen p53 (Homo sapiens) (UniProt P04637); assay: TOX21_p53_BLA_p5_ratio: Tox21 HCT-116 p53 Agonism Beta-lactamase Assay, Ratio, Phase 5 (AID 2283599)
Cellular tumor antigen p53 (Homo sapiens), sequence (P04637 whole entry, looked up): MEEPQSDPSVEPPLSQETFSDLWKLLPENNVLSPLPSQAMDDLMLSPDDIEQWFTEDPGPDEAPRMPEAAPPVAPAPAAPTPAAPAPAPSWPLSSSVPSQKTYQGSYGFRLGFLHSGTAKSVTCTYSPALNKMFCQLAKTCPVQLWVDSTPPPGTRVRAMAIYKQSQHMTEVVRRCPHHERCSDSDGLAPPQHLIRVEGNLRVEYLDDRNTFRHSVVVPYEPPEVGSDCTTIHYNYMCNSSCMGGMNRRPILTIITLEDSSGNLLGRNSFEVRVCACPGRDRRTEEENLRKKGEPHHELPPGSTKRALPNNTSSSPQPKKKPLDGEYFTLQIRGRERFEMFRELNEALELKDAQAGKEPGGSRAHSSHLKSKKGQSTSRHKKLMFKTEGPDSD
Method in brief: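 HCT-116 p53-bla cells (4000/well) plated 5 h, dosed with compound (217-fold DMSO dilution) for 16 h at 37 C; CCF4-AM substrate 2 h at room temperature. Activity is the 460/530 nm emission ratio (405 nm excitation), fitted in gain-of-signal direction versus DMSO.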

[2] = Tanguay_ZF_120hpf_MORT_legacy: (Legacy) Oregon State University Tanguay Lab 120 Hour Post-fertilization zebrafish Assay for Mortality (AID 2283633);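 on AC50: fitted as increase in binary mortality versus DMSO negative control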
Method in brief: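 Mortality endpoint from a multiplexed whole-embryo zebrafish screen. Dechorionated wild-type embryos received compound at 6 hpf and remained under static exposure at 28C until 120 hpf, with death noted as a present/absent call.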

[3] = Tanguay_ZF_120hpf_YSE_legacy: (Legacy) Oregon State University Tanguay Lab 120 Hour Post-fertilization zebrafish Assay for Yolk Sac Edema (AID 2283634);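 on AC50: actives raise the incidence of yolk sac edema above the DMSO baseline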
Method in brief: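 Readout: presence or absence of yolk sac edema at 120 hpf, fitted upward against DMSO controls. Exposure ran statically from 6 hpf in dechorionated embryos kept at 28C.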

[4] = Tanguay_ZF_120hpf_AXIS_legacy: (Legacy) Oregon State University Tanguay Lab 120 Hour Post-fertilization zebrafish Assay for Body Axis Malformation (AID 2283635)
Method in brief: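 Static 6–120 hpf chemical exposure of dechorionated wild-type 5D zebrafish, one per well at 28C; morphology endpoint scored binary at 120 hpf relative to DMSO control.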

[5] = Tanguay_ZF_120hpf_EYE_legacy: (Legacy) Oregon State University Tanguay Lab 120 Hour Post-fertilization zebrafish Assay for Eye Malformation (AID 2283636);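 further: binary presence or absence of eye malformation scored by brightfield in 120 hpf larvae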
Method in brief: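 Dechorionated Tropical 5D zebrafish embryos, one per well from 6 hpf, static exposure to 120 hpf at 28C, 0.64% DMSO. Eye malformation scored present/absent by brightfield; dead embryos not scored.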

[6] = Tanguay_ZF_120hpf_SNOU_legacy: (Legacy) Oregon State University Tanguay Lab 120 Hour Post-fertilization zebrafish Assay for Snout Malformation (AID 2283637)
Method in brief: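 Dechorionated tropical 5D wild-type zebrafish embryos exposed statically from 6 to 120 hpf at 28C, one per well, in 0.64% DMSO. Snout malformation scored as present/absent by brightfield at 120 hpf; dead embryos not scored.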

[7] = Tanguay_ZF_120hpf_JAW_legacy: (Legacy) Oregon State University Tanguay Lab 120 Hour Post-fertilization zebrafish Assay for Jaw Malformation (AID 2283638)
Method in brief: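 Static waterborne exposure of dechorionated wild-type (Tropical 5D) zebrafish from 6 to 120 hpf at 28C, 0.64% DMSO vehicle; 5uM trimethyltin chloride served as positive control. Jaw morphology recorded as binary at 120 hpf.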

[8] = Tanguay_ZF_120hpf_OTIC_legacy: (Legacy) Oregon State University Tanguay Lab 120 Hour Post-fertilization zebrafish Assay for Otic Vesicle Malformation (AID 2283639)
Method in brief: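 Otic vesicle malformation is read as a yes/no morphology call at 120 hpf. Exposure is static at 28C with 0.64% (vol/vol) DMSO; embryos that die are excluded from non-mortality endpoints.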

[9] = molecular target: Cellular tumor antigen p53 (Homo sapiens) (UniProt P04637); assay: TOX21_p53_BLA_p4_ratio: Tox21 HCT-116 p53 Agonism Beta-lactamase Assay, Ratio, Phase 4 (AID 2283601)
Method in brief: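 HCT-116 p53 beta-lactamase reporter cells (4000/well) preincubated 5 h, then compound (217-fold dilution of DMSO stock) for 16 h at 37C. CCF4-AM substrate added 2 h at room temperature; 460/530 nm emission ratio fitted upward versus DMSO.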

[10] = TOX21_p53_BLA_p5_viability: Viability Assessment in the Tox21 HCT-116 p53 Agonism Beta-lactamase Assay, Phase 5 (AID 2283600)
Method in brief: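 Counter-readout for cytotoxicity: ATP-dependent luminescence from CellTiter-Glo, read in the beta-lactamase wells after 30 min at RT, following a 16 h compound exposure at 37C.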

Measured: AC50

CCC(C)N(C)C(=O)c1cc2ccccc2c(-c2ccccc2Cl)n1 (centres undefined)
active: [3] 20.4 µM
not listed: [9] | [10]
inactive: all other assays above

O=C1OC(c2ccc(O)cc2)(c2ccc(O)cc2)c2ccccc21
not listed: [8] | [10]
inactive: all other assays above

CCCCCCC(CCCCCCCCCCC(=O)OCC(COC(C)=O)OC(C)=O)OC(C)=O (centres undefined)
not listed: [9] | [10]
inactive: all other assays above

COC(=O)[C@H]1[C@H]2C[C@@H]3c4[nH]c5cc(OC)ccc5c4CCN3C[C@H]2C[C@@H](OC(=O)c2cc(OC)c(OC)c(OC)c2)[C@@H]1OC
inactive: all assays above

Cc1cc(SC2=C(O)C[C@@](CCc3ccc(N)cc3)(C(C)C)OC2=O)c(C(C)(C)C)cc1CO
not listed: [9] | [10]
inactive: all other assays above

Cc1cc(Cc2ccc(N)c(C)c2)ccc1N
not listed: [9] | [10]
inactive: all other assays above

CCCC[C@H]1CN(CC2CCOCC2)C(=O)OC12CCN(C1(C)CCN(C(=O)c3c(C)ncnc3C)CC1)CC2
not listed: [9] | [10]
inactive: all other assays above

CC(=O)S[C@H](C(=O)N[C@H]1Cc2ccccc2[C@H]2CCC[C@@H](C(=O)O)N2C1=O)C(C)C
not listed: [9] | [10]
inactive: all other assays above

Oc1ccccc1O
inactive: [1] | [2] | [3] | [4] | [5] | [6]

O=C1c2c(O)cccc2Cc2cccc(O)c21
not listed: [9] | [10]
inactive: all other assays above

CCCCC(CC)COP(=O)(OCC(CC)CCCC)OCC(CC)CCCC (centres undefined)
not listed: [9] | [10]
inactive: all other assays above

COc1ccc(OC(F)(F)F)cc1CN[C@H]1CCCN[C@H]1c1ccccc1
active: [9] 82.3 µM | [2] 25 µM
not listed: [10]
inactive: all other assays above

COC(=O)CCC(=O)OC
not listed: [10]
inactive: all other assays above

NC(=Nc1ccccc1)Nc1ccccc1
not listed: [9] | [10]
inactive: all other assays above

O=C(O)c1[nH]n(-c2ccc(S(=O)(=O)O)cc2)c(=O)c1N=Nc1ccc(S(=O)(=O)O)cc1
active: [1] 0.0652 nM
inactive: [1] | [2] | [3] | [4] | [5] | [6] | [7] | [8]

O=C(O)CN(CC(=O)O)CC(=O)O
not listed: [8] | [9]
inactive: all other assays above

Oc1ccc(O)cc1
active: [2] 1.77 µM
not listed: [9] | [10]
inactive: all other assays above

CCc1cc(C2=C(C(=O)O)N(c3ccccc3C(F)(F)F)S(=O)(=O)c3ccccc32)cc2c1OCO2
not listed: [8] | [9] | [10]
inactive: all other assays above

CCCCC(CC)COC(=O)CCCCCCCC(=O)OCC(CC)CCCC (centres undefined)
not listed: [9] | [10]
inactive: all other assays above
